CHO-K1 Ca antag: counter-screen for M1 antagonists: effect in parental CHO-K1 cells; ATP-induced calcium, Fluo-8 fluorescence; 0.6% of 360,000 active; inhibition, % at 3 µM; AID 602250;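 active means inhibition above a per-plate cutoff, the plate's mean sample inhibition plus 3 SD, cut at about 24% in these data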;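 further: 0% = DMSO plus EC80 ATP and 100% = DMSO alone without ATP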
CHO-K1 Ca PAM: counter-screen for M1 PAMs: effect in parental CHO-K1 cells. ATP EC20, Fluo-8 calcium fluorescence; 0% at ATP EC20, 100% at ATP max. activation, % at 3 µM. 0.02% of 360,000 active;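 active means activation above the run cutoff, the mean activation of all test compounds plus 3 SD, cut at about 40% in these data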;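 further: peak over basal fluorescence ratio in a 140 s read after ATP addition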
M1 ag: activates human CHRM1 receptor; P11229; CHO-K1 hM1, Fluo-8 calcium fluorescence, agonist mode; 0% DMSO, 100% acetylcholine EC100; activation, % at 3 µM; 0.33% of 360,000 active; AID 588814;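 active means activation above the run's mean compound activation plus 3 SD, cut at about 16% in these data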;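 further: peak over basal fluorescence ratio within a 140 s kinetic read after compound addition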
Target sequence (P11229 whole entry, looked up): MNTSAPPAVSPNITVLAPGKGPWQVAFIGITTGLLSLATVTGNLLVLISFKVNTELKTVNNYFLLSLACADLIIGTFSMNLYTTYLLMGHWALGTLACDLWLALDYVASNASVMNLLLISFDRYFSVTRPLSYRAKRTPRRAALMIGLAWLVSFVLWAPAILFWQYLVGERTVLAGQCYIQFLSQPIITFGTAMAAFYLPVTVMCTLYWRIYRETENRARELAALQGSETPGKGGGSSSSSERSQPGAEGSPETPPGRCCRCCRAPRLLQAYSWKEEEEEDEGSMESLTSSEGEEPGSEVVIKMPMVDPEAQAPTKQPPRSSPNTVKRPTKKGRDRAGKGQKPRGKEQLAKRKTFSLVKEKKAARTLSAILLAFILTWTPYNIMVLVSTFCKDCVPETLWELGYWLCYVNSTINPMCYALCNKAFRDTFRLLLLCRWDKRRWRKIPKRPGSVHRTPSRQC
M1 antag: human CHRM1 antagonism | 1.3% of 360,000 active | P11229 | inhibition, % at 3 µM | CHO-K1 hM1, Fluo-8 calcium fluorescence, ACh EC80 antagonist | AID 588852;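 active means percent inhibition above its own plate's cutoff, namely the mean of that plate's compound wells plus 3 SD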;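 further: peak over basal fluorescence ratio during 140 s after agonist addition; 0% = ACh EC80 plus DMSO and 100% = DMSO alone without agonist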
CHO-K1 Ca ag: M1 agonist counterscreen hit in parental CHO-K1 cells; Fluo-8 calcium fluorescence; scaled to maximal ATP response, vehicle zero; activation, % at 3 µM; 0.48% of 360,000 active; AID 602248; in the data active means activation above about 15%;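 further: untransfected CHO-K1 host cells lacking M1 receptor as counterscreen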
M1 PAM: potentiates human M1 receptor response to acetylcholine; P11229; CHO-K1 hM1, Fluo-8 calcium fluorescence, ACh EC20; 0% = ACh EC20, 100% = maximal ACh; activation, % at 3 µM; 0.088% of 360,000 active; AID 588819; in the data active means activation above about 19%, passing the limit was not always enough
Starred values were filed as active, the others as inactive; . = no result given. In the library only some 2.4% were active in any assay of this set; here they are far more common.

SMILES	CHO-K1 Ca antag	CHO-K1 Ca PAM	M1 ag	M1 antag	CHO-K1 Ca ag	M1 PAM
Cc1cccc(C(=O)Oc2ccc(/C=N/NC(=O)Cc3ccc([N+](=O)[O-])cc3)cc2)c1	13	-12	-1	1	0	-2
Cc1ccc(C2(C)NC(=O)N(CC(=O)N3CCc4ccccc43)C2=O)cc1 (configuration not stated)	-17	11	29*	-17	20*	8
O=c1cc2c(nn1Cc1ccc(Cl)cc1)-c1ccccc1CC2	5	-2	-2	2	0	3
COc1ccc(-c2cn(-c3ccc(OC)cc3)c3[n+]2-c2ccccc2CC3)cc1	9	14	-15	21	1	-13
CCOC(=O)C1(CCc2ccccc2)CCN(C(=O)C2CCOCC2)CC1	25*	-17	-6	15	0	-13
CCN1CCN(c2ccc(NC(=O)c3ccc(C#N)cc3F)cc2Cl)CC1	8	3	-8	54*	3	-27
COc1cc(/C=C2/S/C(=N/S(=O)(=O)c3ccccc3)NC2=O)c([N+](=O)[O-])cc1OC	4	1	2	-10	1	7
Nn1c(SCC(=O)Nc2ccc3c(c2)OCCO3)nnc(CCC(=O)O)c1=O	-20	-11	-2	1	1	1
O=C(Nc1c(F)cc(F)cc1Br)c1cc(-c2ccc(O)cc2)on1	7	3	18*	-2	3	2
O=C(CCCNC(=O)c1ccc(Cl)cc1)Nc1ncccc1O	11	-20	10	-17	0	26*
O=C(N[C@@H](Cc1ccccc1)C(=O)N1CCC2(CC1)NCCc1[nH]cnc12)c1cccc(Br)c1	-2	-17	-5	39*	0	-18
CC1(Cc2ccc(Cl)c(Cl)c2)C(=O)Nc2c(Cl)ccc(Cl)c21 (configuration not stated)	-17	26	2	-16	0	13
COc1cc(C(=O)NNC(=O)c2ccoc2C)cc(OC)c1OC	-2	9	-3	-2	0	13
CC(=O)N1CCN(C(=O)/C(C#N)=C/c2ccc3c(c2)OCO3)CC1	-12	9	4	-29	0	34*
CCCn1nnnc1NCc1ccc(F)cc1	10	19	-7	-8	14	11
CCCCOc1ccc(C(=O)N2CCCC2)cc1	15	14	-5	1	0	1
CC(C)C[C@H]1CNC(=S)N1CC1CCN(CCCC2CCCCC2)CC1	8	-1	-12	83*	1	-31
NC(=NC(=O)c1ccc(Cl)cc1)N1N=CCC1c1ccccc1 (configuration not stated)	25*	-9	2	5	-1	8
CCc1n[nH]c(=S)n1/N=C/c1ccccn1	5	9	1	-1	1	2
COc1ccc(CCNC(=O)c2ccc(Cl)c(S(=O)(=O)N3CCCC3)c2)cc1	-6	0	0	5	16*	-9
O=C(COc1nsnc1N1CCOCC1)N1CCOCC1	-6	-6	-2	4	1	-1
CCOC(=O)Cn1nc(C)c(NC(=O)CCc2ccccc2)c1C	3	2	-5	-6	0	5
COc1ccccc1Oc1ccc2c(c1)C(=O)N(c1cccc3ncccc13)C2=O	24*	1	10	25	11	-8
O=c1oc2ccccc2c(Nc2cccc3ccccc23)c1[N+](=O)[O-]	26*	-5	1	6	1	0
COc1ccc(-c2csc(NC(=O)CSCc3c(C)noc3C)n2)cc1OC	-7	6	1	-13	5	-5
CC(=O)Nc1ccc(NC(=O)CNC(=O)COc2ccccc2)cc1	1	14	-5	-3	0	8
CC1CCC(NS(=O)(=O)c2ccc(N3CCCC3=O)cc2)CC1 (configuration not stated)	23	-24	6	46*	20*	-21
O=C(Nc1nnc(SCc2ccc(Cl)cc2)s1)C1CCCO1 (configuration not stated)	31*	-9	-2	3	0	-2
CCCCN(CCCC)/C(N)=N/c1nc(C)cc(C)n1	-3	-11	-8	2	0	0
CCc1ccc(CNn2cnnc2SCC(=O)NC(C)(C)C)cc1	15	-4	-2	0	0	-1
